ABHD5 PLIN5 PPI: ABHD5-PLIN5 interaction inhibitors, primary screen, cell lysate, split luciferase complementation, luminescence; inhibition, % at 4 µM; Split G. princeps luciferase complementation, 4 h; 360,000 tested, 0.78% active; Perilipin-5 (Homo sapiens) + 1-acylglycerol-3-phosphate O-acyltransferase ABHD5 (Homo …;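 active = inhibition above the mean inhibition across every tested compound plus 3 SD, cut at about 22% in these data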;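 also: 0% = DMSO only wells and the 100% control is not disclosed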
TLR4-MyD88 BLA: inhibitors of TLR4-MyD88 association in cells, primary screen, cell-based, HeLa CL3-4, BLA complementation, FRET ratio; Toll-like receptor 4 (Homo sapiens) + Myeloid differentiation primary response protein …; HeLa CL3-4 TLR4/MyD88 BLA complementation; inhibition, % at 8.4 µM; 200,000 tested, 0.18% active; AID 861, 2007; in the data active = inhibition above about 25%;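 also: 0% = vehicle and 100% = reference inhibitor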
NOD2-RIPK2 inh: NOD2-RIPK2 binding disruptors in cells, primary screen, fluorescence, CHO cells, BLA complementation; Receptor-interacting serine/threonine-protein kinase 2 (Homo sapiens), O43353; CCF4 ratio; inhibition, % at 4.98 µM; 360,000 tested, 0.38% active; in the data active = inhibition above about 21%;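 also: 0% = vehicle only and 100% = reference blocker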
TLR9-MyD88 block: inhibitors of TLR9-MyD88 association in cells, primary screen, cell-based, CHO, BLA complementation, fluorescence. 340,000 tested, 0.21% active. inhibition, % at 4.98 µM. Toll-like receptor 9 (Homo sapiens) + Myeloid differentiation primary response protein …. CCF4 FRET ratio. AID 504734, 2011;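 active = inhibition above the mean over all tested compounds plus 3 SD, cut at about 21% in these data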;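 also: 0% = DMSO only wells and 100% = clavulanate BLA inhibitor control wells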
NOD2 RIPK2 conf: NOD2-RIPK2 binding disruptors, retest, confirmation, fluorescence, CHO cells, BLA complementation, triplicate. shares compounds with NOD2-RIPK2 inh. CCF4 FRET. inhibition, % at 4.98 µM. 1,200 tested, 70% active. AID 624370, 2012;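 active = mean inhibition across replicates above a set limit taken from the earlier primary screen, cut at about 21% in these data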;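 also: 0% = DMSO-only wells and the high end = clavulanate BLA-blocked wells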
NOD2 BLA counter: counter-screen for NOD2-RIPK2 interaction inhibitors: BLA reporter | 1,200 tested, 57% active | AID 624371 | CHO BLA reporter, CCF4 FRET ratio, counterscreen | inhibition, % at 4.98 µM | shares compounds with NOD2-RIPK2 inh;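 active = mean inhibition above the low-control mean inhibition plus three low-control SD, cut at about 11% in these data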;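 also: 0% = DMSO only wells and 100% = clavulanate high control wells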
* = called active by the depositor; x = no result shown; ! = repeats disagree. In the library only some 1.2% were active in any assay of this set; here they are far more common.

SMILES	ABHD5 PLIN5 PPI	TLR4-MyD88 BLA	NOD2-RIPK2 inh	TLR9-MyD88 block	NOD2 RIPK2 conf	NOD2 BLA counter
O=C1CC(c2ccccc2)Oc2ccccc21 (stereo not drawn)	12	x	-8	3	x	x
O=C1/C(=C/c2cccs2)COc2ccccc21	4	-1	3	9	x	x
OC[C@@H]1[C@@H](c2ccc(F)cc2)C(c2cccc(Cl)c2)=NN1c1ccccc1	-10	x	29*	2	30*	54*
O=C1Nc2cc(C(=O)NCCN3CCCCCC3)ccc2S/C1=C/c1ccccc1F	6	x	22*	6	49*	51*
CCCCc1nc(SCC(=O)N2CCCC2)c2c(=O)n(C)c(=O)n(C)c2n1	1	x	6	-4	x	x
O=C(Nc1ccccc1SC(=O)c1ccccc1)c1ccccc1	-7	x	-8	-9	x	x
O=C(Nc1ccccc1)C1=C[C@@H](c2ccc(C(F)(F)F)cc2)C[C@@H](OCc2ccc(CO)cc2)O1	0	-1	22*	-4	0	4
O=c1ccn2c(n1)SC(c1ccccc1)C2 (stereo not drawn)	8	x	-8	9	x	x
C[C@H](CO)N1C[C@H](C)[C@@H](CN(C)S(C)(=O)=O)Oc2ccc(NC(=O)CCN3CCOCC3)cc2C1=O	-3	x	-4	6	x	x
CCOc1ccc(/C=C/C(=O)CCC(=O)O)cc1	-1	-6	9	8	x	x
COc1ccccc1NS(=O)(=O)c1c(C)[nH]c(C)c1C(=O)N1CCCC1	4	x	36*	-9	-5	-7
CCCc1nc2sc3ccccc3c(=O)c2c(=O)n1Cc1ccccc1	-10	x	-2	1	x	x
O=C(Nc1cccc(O)c1)c1cc2nc(-c3ccccc3)cc(-c3ccccc3)n2n1	-5	-9	22*	7	8	11*
NC(=O)c1ccccc1OCc1nnc(-c2ccccc2Br)o1	-2	x	-3	14	x	x
O=C(c1ccccc1)N1CCN(S(=O)(=O)c2ccccc2)CC1	1	x	31*	-9	-7	-3
CCOC1=C2CN(S(=O)(=O)c3ccc(C)cc3)[C@H](c3ccccc3)C[C@@H]2N(S(=O)(=O)c2ccc(Br)cc2)[C@H](c2ccccc2)C1	14	x	-6	x	x	x
CCCCNC(=O)c1ccc2nc(-c3ccco3)c(-c3ccco3)nc2c1	14	7	0	1	x	x
CC(C)(C)NC(=O)C(CCc1ccccc1)n1c(=O)c(-c2cc3ccccc3[nH]2)nc2ccccc21 (stereo not drawn)	-12	x	44*	x	40*	66*
CCOC(=O)C(C)N1C(=O)S/C(=C\c2ccc(-c3ccccc3C(=O)O)o2)C1=O (stereo not drawn)	6	x	23*	-1	12	21*
CC(C)(C)NC(=O)C(c1ccncc1)n1c(=O)c(-c2ccccc2)nc2ccccc21 (stereo not drawn)	10	x	-5	x	x	x
C/C(=N\NC(=S)NC1CCCCC1)c1cccc(Br)c1	-1	2	32*	-4	-2	-3
Cc1ccc2ccccc2c1NC(=O)c1ccco1	-6	x	7	-1	x	x
COc1cc2c3nnc(-c4ccc(F)cc4)c-3cn(Cc3ccccc3)c2cc1OC	-2	22	67*	12	66*	66*
CCC(C)[C@H]1COCCS(=O)(=O)N1Cc1ccccc1 (stereo partly drawn)	-1	x	-5	10	x	x
Cc1c(NC(=S)NC(NC(=O)C(C)(C)C)C(Cl)(Cl)Cl)c(=O)n(-c2ccccc2)n1C (stereo not drawn)	-1	-18	25*	-1	1	-1
Cc1c(NC(=O)COc2cccc(Br)c2)c(=O)n(-c2ccccc2)n1C	5	x	-7	-1	x	x
CCOC(=O)/C=c1\s/c(=C\c2ccc(-c3ccccc3)cc2)c(=O)n1CC(=O)NCc1ccc2c(c1)OCO2	9	-6	0	-1	x	x

Screening results (PubChem)
